Consider 38 compounds from PubChem BioAssay (EPA / NIEHS).

What is called AC50 is the concentration giving half of the maximal activity seen.

The structures appear in SMILES notation. The source made the active and inactive calls. How the source made its calls: active means hit-call score of the fitted dose curve at least 0.9, where 1 is the maximum; inactive means score below 0.9.

Read-out in the first experiment: JUN Transcription Factor, JUN (gene 3725)
Kind of experiment: LTEA_HepaRG_JUN: Life Technologies and Expression Analysis (LTEA) Assay for JUN Transcription Factor using HepaRG (AID 2283513). To be noted: mRNA level, 48 h; actives raise or lower the signal. An outline of the steps:
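Gene-expression endpoint: JUN mRNA (qRT-PCR, normalized to three reference genes) in HepaRG cultures treated 48 h with chemicals, duplicate wells, 100 uM maximum with half-log dilutions; bidirectional fitting relative to 0.5% DMSO.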
Take `CCCCCc1ccc(N)cc1`: the call was inactive. Regarding `O=C1CCC(C2CCCCC2)CC1`, the call was inactive. Consider `CC(C)(c1cc(Br)c(O)c(Br)c1)c1cc(Br)c(O)c(Br)c1`, for which the AC50 is 94.7 µM (active).

Regarding `CO[C@H]1/C=C/O[C@@]2(C)Oc3c(C)c(O)c4c(O)c(c(/C=N/N5CCN(C)CC5)c(O)c4c3C2=O)NC(=O)/C(C)=C\C=C\[C@H](C)[C@H](O)[C@@H](C)[C@@H](O)[C@@H](C)[C@H](OC(C)=O)[C@@H]1C`, the call was inactive.

Turning to `Cc1c2ccccc2c(C)c2c1ccc1ccccc12`, the call was inactive.

For `Cc1oc2c(NC(=O)c3c(Cl)cccc3Cl)cccc2c1C(C)(C)O`, the compound was classed as inactive. As for `Cc1cccc2ccccc12`, the call was inactive. As for `Cc1cn([C@H]2C[C@H](N=[N+]=[N-])[C@@H](CO)O2)c(=O)[nH]c1=O`, the result was inactive. As to `Cc1ccc2oc(CN(Cc3ccccc3)C(=O)Nc3c(F)cc(F)cc3F)c(-c3ccc(Cl)cc3)c2c1`, the outcome was inactive. On the same count and under the same terms, the entry for `CCCCOC(=O)CC(CC(=O)OCCCC)(OC(C)=O)C(=O)OCCCC` is “inactive”. `O=C(O)Cc1cc(I)c(Oc2ccc(O)c(I)c2)c(I)c1`: the AC50 was 80.7 µM (active).

For `CC1(C)NC(=O)N(c2ccc([N+](=O)[O-])c(C(F)(F)F)c2)C1=O`, the compound was classed as inactive. Same read-out and setting: the entry for `O=C(O)Cn1c(=O)n(Cc2ccc(Br)cc2F)c(=O)c2ccc(Cl)cc21` is “inactive”.

Consider `O=CCCCC=O`, for which the call was inactive. For the compound `CN(C)c1ccc(C(=C2C=CC(=[N+](C)C)C=C2)c2ccc(N(C)C)cc2)cc1`, the AC50 was 89.2 µM (active). On to `CCCCCCCCCCCC[N+](C)(C)C`, for which the AC50 was 82.8 µM (active). Regarding `Cc1cc2c(cc1C(F)(F)F)N(C(=O)Nc1ccc(Oc3cccnc3C)nc1)CC2`, the result was inactive.

Read-out in the next experiment: Lipase C (LIPC), LIPC (gene 3990)
Kind of experiment: LTEA_HepaRG_LIPC: Life Technologies and Expression Analysis (LTEA) Assay for Lipase C (LIPC) using HepaRG (AID 2283514). Particulars: mRNA level, 48 h; actives raise or lower the signal. The procedure, abridged: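 In this multiplexed gene-expression screen, human HepaRG cultures received test chemicals for 48 h across eight concentrations with 100 uM highest, in duplicate. Values reflect LIPC mRNA induction or suppression versus DMSO vehicle, from normalized qRT-PCR.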
On to `CCCCCc1ccc(N)cc1`, for which the compound was called inactive.

Turning to `CC(O)CC(C)(C)O` (configuration not stated), the result was inactive. Still for that read-out and setting: the entry for `O=C1CCC(C2CCCCC2)CC1` is “inactive”; for `CC[C@@H]1C[C@H](N(Cc2cc(C(F)(F)F)cc(C(F)(F)F)c2)C(C)=O)c2cc(C(F)(F)F)ccc2N1C(=O)OC(C)C` it is “inactive”; for `CO[C@H]1/C=C/O[C@@]2(C)Oc3c(C)c(O)c4c(O)c(c(/C=N/N5CCN(C)CC5)c(O)c4c3C2=O)NC(=O)/C(C)=C\C=C\[C@H](C)[C@H](O)[C@@H](C)[C@@H](O)[C@@H](C)[C@H](OC(C)=O)[C@@H]1C` it is “inactive”. Take `O=C(Nc1ccc(Cl)cc1)Nc1ccc(Cl)c(Cl)c1`: the AC50 was 15.1 µM (active). For `Cc1c2ccccc2c(C)c2c1ccc1ccccc12`, the AC50 was 30.6 µM (active).

Consider `Cc1ncc(CO)c(CO)c1O`, for which the result was inactive. Turning to `Cc1cccc2ccccc12`, the outcome was inactive. For the compound `Cc1cn([C@H]2C[C@H](N=[N+]=[N-])[C@@H](CO)O2)c(=O)[nH]c1=O`, the result was inactive. With `Cc1ccc2oc(CN(Cc3ccccc3)C(=O)Nc3c(F)cc(F)cc3F)c(-c3ccc(Cl)cc3)c2c1`, the AC50 is 44.2 µM (active). As to `COc1cc(C(=O)NC2CCN(C)CC2)ccc1Nc1ncc2c(n1)N(C1CCCC1)CC(F)(F)C(=O)N2C`, the AC50 was 4.65 µM (active).

With `CCCCOC(=O)CC(CC(=O)OCCCC)(OC(C)=O)C(=O)OCCCC`, the compound was classed as inactive. Same read-out and setting: the entry for `CCCCOC(=O)c1ccc(O)cc1` is “inactive”; for `CC/C(=C(/CC)c1ccc(O)cc1)c1ccc(O)cc1` it is “inactive”; for `CCCCCCCCOc1ccc(C(=O)c2ccccc2)c(O)c1` it is “inactive”. On to `CN(C)C(=O)C1(N2CCCCC2)CCN(CC[C@@]2(c3ccc(Cl)c(Cl)c3)CN(C(=O)c3ccccc3)CCO2)CC1`, for which the compound was called inactive.

Read-out in the next experiment: Lipoprotein lipase (LPL), LPL (gene 4023)
Kind of experiment: LTEA_HepaRG_LPL: Life Technologies and Expression Analysis (LTEA) Assay for Lipoprotein lipase (LPL) using HepaRG (AID 2283515). Particulars: mRNA level, 48 h; actives raise or lower the signal. The procedure, abridged: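 Concentration-response testing used half-log steps from 100 uM in 0.5% DMSO on human HepaRG cells, 48 h, duplicate wells. Phenobarbital 1 mM served as induction control; LPL mRNA was normalized to ACTB, GAPDH, POLR2A.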
With `CCCCCc1ccc(N)cc1`, the compound was called inactive. As to `CC(O)CC(C)(C)O` (configuration not stated), the result was inactive. As to `O=C1CCC(C2CCCCC2)CC1`, the compound was classed as inactive. `CC[C@@H]1C[C@H](N(Cc2cc(C(F)(F)F)cc(C(F)(F)F)c2)C(C)=O)c2cc(C(F)(F)F)ccc2N1C(=O)OC(C)C`: the compound was called inactive. In the case of `O=c1ccc2ccccc2o1`, the result was inactive. For the compound `CC(C)(c1cc(Br)c(O)c(Br)c1)c1cc(Br)c(O)c(Br)c1`, the AC50 was 84.5 µM (active). Regarding `CO[C@H]1/C=C/O[C@@]2(C)Oc3c(C)c(O)c4c(O)c(c(/C=N/N5CCN(C)CC5)c(O)c4c3C2=O)NC(=O)/C(C)=C\C=C\[C@H](C)[C@H](O)[C@@H](C)[C@@H](O)[C@@H](C)[C@H](OC(C)=O)[C@@H]1C`, the compound was classed as inactive.

For `O=C=NCCCCCCN=C=O`, the compound was called inactive. For the compound `O=C(Nc1ccc(Cl)cc1)Nc1ccc(Cl)c(Cl)c1`, the AC50 was 12.7 µM (active). On to `Cc1c2ccccc2c(C)c2c1ccc1ccccc12`, for which the AC50 was 82.5 µM (active). Turning to `Cc1ncc(CO)c(CO)c1O`, the call was inactive.

Consider `COc1cccc([C@H](O)C2CCN(CCc3ccc(F)cc3)CC2)c1OC`, for which the AC50 was 71.6 µM (active).

For `CCN(Cc1cccnc1)C(=O)c1cccc(Cl)c1[C@]1(C)C(=O)N(Cc2ccc(OC)cc2OC)c2ccc(Cl)cc21`, the AC50 is 10.4 µM (active). With `Cc1oc2c(NC(=O)c3c(Cl)cccc3Cl)cccc2c1C(C)(C)O`, the AC50 is 14 µM (active). As to `Cc1cccc2ccccc12`, the compound was classed as inactive. On to `CC1=CC(=O)/C(=C(/C)O)C(=O)O1`, for which the compound was called inactive.

Consider `Cc1cn([C@H]2C[C@H](N=[N+]=[N-])[C@@H](CO)O2)c(=O)[nH]c1=O`, for which the result was inactive. Take `c1ccc2ccccc2c1`: the compound was called inactive.

`O=c1c(-c2ccc(O)cc2)coc2cc(O)cc(O)c12`: the compound was classed as inactive. With `Cc1ccc2oc(CN(Cc3ccccc3)C(=O)Nc3c(F)cc(F)cc3F)c(-c3ccc(Cl)cc3)c2c1`, the AC50 is 56.4 µM (active). With `C[C@]12CC[C@@H]3c4ccc(O)cc4CC[C@H]3[C@@H]1CCC2=O`, the outcome was inactive. With `COc1cc(C(=O)NC2CCN(C)CC2)ccc1Nc1ncc2c(n1)N(C1CCCC1)CC(F)(F)C(=O)N2C`, the AC50 is 14 µM (active).

As for `CCCCOC(=O)CC(CC(=O)OCCCC)(OC(C)=O)C(=O)OCCCC`, the call was inactive. With `O=C(O)Cc1cc(I)c(Oc2ccc(O)c(I)c2)c(I)c1`, the AC50 is 65.7 µM (active). For the compound `CC1(C)NC(=O)N(c2ccc([N+](=O)[O-])c(C(F)(F)F)c2)C1=O`, the half-maximal activity concentration (AC50) was 76.2 µM (active). Take `CCCCOC(=O)c1ccc(O)cc1`: the result was inactive. For `CC/C(=C(/CC)c1ccc(O)cc1)c1ccc(O)cc1`, the concentration at half-maximal activity (AC50) is 83.9 µM (active). With `NCc1cccc(C2CCN(C(=O)c3ccc(C#Cc4ccccc4F)o3)CC2)c1`, the compound was called inactive. Regarding `CCCCCCCCN(C)CCCCCCCC`, the compound was called inactive. Turning to `O=C(O)Cn1c(=O)n(Cc2ccc(Br)cc2F)c(=O)c2ccc(Cl)cc21`, the AC50 was 9.92 µM (active). For the compound `CCCCCCCCOc1ccc(C(=O)c2ccccc2)c(O)c1`, the call was inactive. Consider `CC(=O)N1CCN(c2ccc(OC[C@H]3CO[C@](Cn4ccnc4)(c4ccc(Cl)cc4Cl)O3)cc2)CC1`, for which the AC50 is 86.3 µM (active). In the case of `c1ccc2n[nH]nc2c1`, the call was inactive.

Take `O=CCCCC=O`: the outcome was inactive.

For the compound `CN(C)c1ccc(C(=C2C=CC(=[N+](C)C)C=C2)c2ccc(N(C)C)cc2)cc1`, the AC50 is 36 µM (active). Same read-out and setting: the figure for `CN(C)C(=O)C1(N2CCCCC2)CCN(CC[C@@]2(c3ccc(Cl)c(Cl)c3)CN(C(=O)c3ccccc3)CCO2)CC1` is 24.8 µM (active). `CCCCCCCCCCCC[N+](C)(C)C`: the half-maximal activity concentration (AC50) is 82 µM (active).

For `Cc1cc2c(cc1C(F)(F)F)N(C(=O)Nc1ccc(Oc3cccnc3C)nc1)CC2`, the AC50 was 80.4 µM (active).
